Assay outcomes deposited in PubChem BioAssay by National Center for Advancing Translational Sciences (NCATS).
Sampled rows, rich in hits. Any-hit rate of the full collection: about 0.83%.
MLL CXXC-DNA inh: MLL CXXC-DNA interaction inhibition; Q03164; MLL-CXXC / FITC-HOXA9 DNA fluorescence polarization; Potency, µM (titrated, usually from 115 µM), actives largely listed as inhibitors; 0.037% of 290,000 active; AID 2662; active = well fitted inhibition curve with a large enough effect in the polarisation, with a control signal flat, not every such curve was filed as active; inconclusive = small, poorly fitted or top-dose-only effect, or effect the other way, or a change in a side signal; inactive = no such curve, though single readings can be large or run the other way; the % refers to the polarisation
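Steps: dispense CXXC domain solution (7 uM) → pin compounds or unlabeled HOX-A9 DNA control → 5 min ambient → add FLSN-HOX-A9 solution (50 nM) → spin → 30 min ambient → fluorescence polarization. Tris pH 7.5/NaCl/DTT/BSA buffer.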
GLS inhibitor: blocks human kidney-isoform glutaminase activity. O94925. GLS enzymatic activity, qHTS titration. Potency, µM (titrated, usually from 45.5 µM), most hits filed as inhibitors. 0.21% of 410,000 active. AID 624170; active = well fitted inhibition curve with a large enough effect; inconclusive = small, poorly fitted or top-dose-only effect, or another doubt; inactive = no such curve, though single readings can be large or run the other way
Target sequence (O94925 whole entry, looked up, canonical isoform): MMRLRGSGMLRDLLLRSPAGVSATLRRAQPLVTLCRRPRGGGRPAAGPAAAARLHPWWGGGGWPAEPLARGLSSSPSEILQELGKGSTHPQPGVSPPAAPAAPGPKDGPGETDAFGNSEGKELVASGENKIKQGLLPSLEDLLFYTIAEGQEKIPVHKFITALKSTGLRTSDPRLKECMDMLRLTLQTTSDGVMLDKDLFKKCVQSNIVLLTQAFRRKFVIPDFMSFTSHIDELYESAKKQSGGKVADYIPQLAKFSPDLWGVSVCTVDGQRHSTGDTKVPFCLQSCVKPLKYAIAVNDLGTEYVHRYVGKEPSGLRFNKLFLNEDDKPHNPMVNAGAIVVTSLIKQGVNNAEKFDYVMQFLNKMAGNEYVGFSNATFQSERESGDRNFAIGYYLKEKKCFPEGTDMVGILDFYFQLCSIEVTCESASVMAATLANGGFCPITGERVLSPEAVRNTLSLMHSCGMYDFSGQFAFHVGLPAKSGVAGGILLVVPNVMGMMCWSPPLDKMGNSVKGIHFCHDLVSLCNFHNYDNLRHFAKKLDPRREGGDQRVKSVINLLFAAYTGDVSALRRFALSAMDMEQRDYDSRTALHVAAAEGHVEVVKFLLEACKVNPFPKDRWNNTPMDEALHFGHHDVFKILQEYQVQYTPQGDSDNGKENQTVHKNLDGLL
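Enzyme dispensed in phosphate buffer (45 mM, pH 8.2, 0.02% Tween-20), compounds pinned in, then 1 mM L-glutamine solution and the glutamate oxidase–HRP–Amplex Red mix added; fluorescence read immediately and again after 30 min at room temperature.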
Menin MLL FP FL: inhibitors of human menin-MLL interaction, wild-type MLL peptide | FP activity change, % at 61.4 µM | AID 1766 | 290,000 tested, under 10 active | Fluorescence polarization, fluorescein-MLL peptide displacement from menin; active = well fitted curve in the direction sought with a large enough effect in the polarisation, not every such curve was filed as active; inconclusive = small, poorly fitted or top-dose-only effect, or effect the other way, or a change in a side signal; inactive = no such curve, though single readings can be large or run the other way; the % refers to the polarisation
Menin MLL FP TR: menin-MLL binding inhibition, Texas Red mutant peptide; 0.23% of 270,000 active; O00255; Potency, µM (doses to about 61.6 µM), hits mostly inhibitors; Menin + Texas Red MLL mutant peptide, fluorescence polarization; active = well fitted inhibition curve with a large enough effect in the polarisation, with a control signal flat, not every such curve was filed as active; inconclusive = small, poorly fitted or top-dose-only effect, or effect the other way, or a change in a side signal; inactive = no such curve, though single readings can be large or run the other way; the % refers to the polarisation
CtBP-E1A inh: inhibitors of CtBP/E1A interaction; activity change, % (test concentration not listed); AID 651724; AlphaScreen GST-E1A/His-CtBP binding, 1536-well; hits give low values; 0.49% of 340,000 active
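Steps: dispense buffer (Tris pH 8.0, NaCl 300 mM, TCEP 1 mM, BSA, Tween 20); add 5X protein mix (GST-E1A, His-CtBP, 125 nM each); pin 23 nL compound; 2 h at 37 °C, dark; add 5X beads (50 ug/mL); 1 h; read.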
Six1-Eya2 inh: Six1/Eya2 interaction inhibition; AlphaScreen GST-Six1/His-Eya2 binding, biochemical; hits give low values; Q15475+O00167; 0.56% of 360,000 active; activity change, % (test concentration not listed); AID 651725
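GST-Six1 + His-Eya2 (5X stock: 250/500 nM); Tris pH 8.0, 300 mM NaCl, 0.05% BSA, 0.02% Tween 20; GSH donor/Ni acceptor beads; 1 h 37 °C dark; AlphaScreen readout.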
Numbers stand for hits; – = inactive; ? = inconclusive; · = no result shown. Cut-off read from the data, not from the text of the source, unless noted: active = activity change below about -65%; inconclusive = mostly about -30% to -63%; inactive = weaker than that.

SMILES	MLL CXXC-DNA inh	GLS inhibitor	Menin MLL FP FL	Menin MLL FP TR	CtBP-E1A inh	Six1-Eya2 inh
COc1cc(C(=O)OC(COCCC(C)C)CN2CCOCC2)cc(OC)c1OC (centres undefined)	·	–	·	·	·	·
COc1ccccc1-c1cncnc1NCCNC(C)=O	·	·	–	–	·	·
CCC(=O)NCCCC[C@H](NC(=O)OCc1ccccc1)C(=O)Nc1ccc2c(C)cc(=O)oc2c1	·	·	–	–	·	·
CC1CCCC(C)N1C(=O)COC(=O)/C=C/c1ccco1 (centres undefined)	·	–	·	·	–	–
Clc1ccc(CCNC(c2nnc(-c3ccccc3)o2)c2ccccc2Cl)cc1 (centres undefined)	·	–	·	·	·	·
Cc1cccc(NC(=O)CCc2c(C)nc3c(c(C)nn3C(C)(C)C)c2C)c1C	·	–	·	·	·	·
CN(CC1CCCO1)S(=O)(=O)c1ccc(C(=O)Nc2nc(-c3ccccn3)cs2)cc1 (centres undefined)	–	–	–	–	-92	?
COc1cc2[nH]c(=S)nc(NCc3ccc(C)cc3)c2cc1OC	–	–	–	–	·	-74
CCn1c(C)nc2cc(C(=O)N/N=C/c3ccc(O)c(O)c3O)ccc21	–	?	–	?	-92.6	-89.7
O=C(Nc1nc(-c2ccccc2)cs1)C1c2ccccc2Oc2ccccc21	–	–	–	18µM	–	–
Cn1c(NCCCN2CCOCC2)nc2c1c(=O)n(Cc1ccc(Cl)cc1Cl)c(=O)n2C	–	2.5µM	–	–	–	–
O=C(CSc1nc2ccccc2s1)N1c2ccccc2Sc2ccc(Cl)cc21	–	–	–	20µM	–	–
COC(=O)C1=C(C)NC(C)=C(C(=O)OCCCN2CCC(c3ccccc3)(c3ccccc3)CC2)C1c1cccc([N+](=O)[O-])c1 (centres undefined)	–	–	–	–	·	·
N#Cc1c(SCC(=O)Nc2nncs2)sc2c(O)cc(=O)[nH]c12	–	–	?	?	-82	?
Cc1ccnc2c1ccc1cccnc12	·	–	·	·	-92	-81
Cc1nc(S/C(=C\c2ccc(OCc3ccccc3Cl)cc2)C(=O)O)n[nH]1	?	–	–	·	–	–
O=C1O[C@H](CO)[C@@H](O)[C@H](O)[C@H]1O	·	–	·	·	–	–
O=C(NC1CCCCC1)c1cc2c(Cl)nc3ccccc3c2s1	·	–	·	·	·	·
COc1ccc(Cc2c(O)nc(SCC(=O)c3ccc(OC)cc3)[nH]c2=O)cc1	–	–	–	–	·	-86
O=Cc1cccc(OC(=O)/C=C/c2ccco2)c1	–	10µM	?	?	·	–
Cc1cc(F)ccc1S(=O)(=O)Nc1ccccc1C(=O)Nc1ccccc1-c1nc2ccccc2[nH]1	–	–	–	14µM	–	–
O=C(NC(=S)NNC(=O)c1ccccc1O)c1cccs1	–	–	·	·	-95	-82
CCN1CCN(C(=O)c2cc3ccc(OC)cc3[nH]2)CC1	?	–	–	–	–	–
O=C(CNC(=O)c1ccccc1Br)N/N=C\c1cc([N+](=O)[O-])cc(Br)c1O	–	–	–	?	-73	?
O=C(Nc1ccc(Cl)c(Cl)c1)Nc1nnc(CC2=CCCCC2)s1	–	–	–	25µM	–	–
SMILES	MLL CXXC-DNA inh	GLS inhibitor	Menin MLL FP FL	Menin MLL FP TR	CtBP-E1A inh	Six1-Eya2 inh
Oc1cccc(C(Nc2nccs2)c2ccc3cccnc3c2O)c1 (centres undefined)	–	–	–	?	-81.4	-82.9
COc1ccccc1-c1cc(NC=O)c2ncc(-c3cccc(C(F)(F)F)c3)n2c1	·	–	·	·	–	–
CC(C)C(C(=O)O)N1C(=O)/C(=C/c2ccc(Br)cc2)SC1=S (centres undefined)	·	·	–	?	·	·
O=[N+]([O-])c1ccc(O)c(/C=N/NC2=NS(=O)(=O)c3ccccc32)c1	–	–	?	?	-70.5	-70.1
Cc1nnc(N/N=C/c2ccccc2O)n1N	?	–	–	–	-87.3	-78.5
O=C(Oc1ccc(C(=S)N2CCOCC2)cc1)c1ccccc1	–	–	–	–	–	?
Cn1c(=O)c2cc(S(=O)(=O)NCCC(=O)N3CC=C(c4ccccc4)CC3)ccc2n(C)c1=O	–	–	–	–	-86	?
Cc1c(/C=N\NC(=O)C2COc3ccccc3O2)c2ccccc2n1C (centres undefined)	–	–	–	–	–	–
COc1ccc(NC(=O)c2sc3nc4c(cc3c2N)CN(Cc2ccccc2)CC4)c(OC)c1	·	–	·	·	·	·
COC(=O)c1ccccc1NC(=O)COC(=O)c1ccccc1N=Nc1ccc(N(C)C)cc1	–	–	–	?	?	?
COc1ccccc1C(=O)NNc1ncc(C)s1	–	6.31µM	–	–	–	–
O=C(Nc1ccc(Cl)cc1)Nc1nnc(CSCc2ccc(Cl)cc2)s1	–	–	–	7.9µM	–	–
Cc1[nH]n(-c2ccccc2)c(=O)c1/C=N/NC(=O)COc1ccccc1[N+](=O)[O-]	–	–	–	?	-87.7	-78.8
COc1ccc2cc(C(=O)N3CCN(Cc4ccc5c(c4)OCO5)CC3)[nH]c2c1	–	–	·	·	-97	–
CC(C)(CCCCCCCCCCC(C)(C)CC(=O)O)CC(=O)O	·	·	–	–	·	·
COc1ccc(CC(=O)NCc2cccs2)cc1OC	–	–	–	–	–	–
CN(C)c1ccccc1-c1cc(NC=O)c2ncc(-c3cccc(C(F)(F)F)c3)n2c1	·	–	·	·	-72	?
Cn1cccc1-c1cc(C(=O)N/N=C/c2cc(Br)ccc2O)[nH]n1	?	–	?	?	-87.1	-83.3
CCC(C(=O)Nc1ccc(C)cc1)c1ccccc1 (centres undefined)	–	–	–	–	–	–
O=C(O)c1ccc(N=Nc2c(O)ccc3ncccc23)cc1	–	–	–	?	·	-93.9
Oc1c(N=Nc2ccccn2)ccc2ccccc12	?	–	–	–	-95.5	-96.5
Cn1cccc1-c1cc(C(=O)N/N=C/c2ccccc2Cl)[nH]n1	–	–	–	–	–	–
CCc1ccc(NC(=O)CSc2ccc(-c3ccccn3)nn2)cc1	–	–	·	·	?	?
COc1ccc(CNc2nc(=S)[nH]c3cc(OC)c(OC)cc23)cc1	–	–	–	?	·	-82
CN(CCC#N)C(=O)COC(=O)c1c2c(nc3ccccc13)/C(=C\c1ccco1)CC2	·	11µM	·	·	–	?
SMILES	MLL CXXC-DNA inh	GLS inhibitor	Menin MLL FP FL	Menin MLL FP TR	CtBP-E1A inh	Six1-Eya2 inh
COc1cc(C(=O)Nc2ccc3oc(-c4ccc(C)c(Br)c4)nc3c2)cc(OC)c1OC	·	–	·	·	·	·
Cc1ccc2nc(-c3ccsc3)c(NC3CCCC3)n2c1	–	1.58µM	–	?	–	–
COc1cc(OC)c(NC(=O)CCn2cnc3onc(-c4ccc(F)cc4)c3c2=O)cc1Cl	·	–	·	·	·	·
Cn1c(NCc2cccnc2)nc2c1c(=O)n(Cc1ccccc1F)c(=O)n2C	–	?	–	–	–	–
Oc1ccc(NCc2cccs2)cc1	–	11.2µM	–	–	–	–
CC(=O)c1c(OC(=O)c2ccc(C)cc2)c2ccccc2n1C	–	–	–	–	–	–
CCOC(=O)c1cc(-c2ccc(F)cc2)n(CCC(=O)NCCc2ccc(C)cc2)c1C	·	–	·	·	·	·
CN(C)CC1CCn2c(c(C3=C(c4cn(C)c5ccccc45)C(=O)NC3=O)c3ccccc32)C1 (centres undefined)	·	·	–	?	·	·
